Results reported in PubChem BioAssay (NCI).
Compounds without any hit were thinned out: in the full panel of roughly 79,000, 15% have a hit. Active and inactive are the calls of the source. Rule as the data show it: active = growth inhibition above about 70%; inactive = the rest.

Key:
[1] = NCI Yeast Anticancer Drug Screen. Data for the wt1 strain (AID 149);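 also: 0% = growth of vehicle-treated wt1 cultures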; settings: S. cerevisiae wt1 strain (SPY 50644) growth inhibition, stronger effect = higher value
In short: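 The wt1 strain was treated with compounds, and growth was compared with vehicle-treated cultures to give inhibition.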

[2] = NCI Yeast Anticancer Drug Screen. Data for the rad50EPP+ strain (AID 151);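 also: 0% = growth of vehicle-treated control cultures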; settings: S. cerevisiae rad50 mutant strain, stronger effect = higher value
In short: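 Read-out is yeast growth inhibition relative to vehicle; cells used were the rad50EPP+ strain.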

[3] = NCI Yeast Anticancer Drug Screen. Data for the mgt1 strain (AID 153); settings: S. cerevisiae mgt1 mutant growth inhibition, stronger effect = higher value
In short: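 Measured: inhibition of mgt1 yeast growth by compound, normalized to vehicle-treated cultures.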

[4] = NCI Yeast Anticancer Drug Screen. Data for the rad50 strain (AID 155);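 also: 0% = growth of vehicle-only cultures of the same strain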; settings: S. cerevisiae rad50 strain growth inhibition, stronger effect = higher value
In short: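 Cells are treated with compound, grown, and their growth is then scored against vehicle-only cultures of the same repair-deficient yeast strain.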

[5] = NCI Yeast Anticancer Drug Screen. Data for the mec2-1 strain (AID 157); settings: S. cerevisiae mec2-1 strain, stronger effect = higher value
In short: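 Using mec2-1 yeast: add compound, measure growth, express inhibition versus vehicle-treated cultures.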

[6] = NCI Yeast Anticancer Drug Screen. Data for the rad14 strain (AID 159);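 also: 0% = growth of vehicle-treated control cultures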; settings: S. cerevisiae rad14 strain growth inhibition, stronger effect = higher value
In short: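 Readout: yeast growth inhibition, referenced to vehicle-only cultures. Strain bears a defined alteration in DNA damage repair.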

[7] = NCI Yeast Anticancer Drug Screen. Data for the sgs1 mgt1 strain (AID 161);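 also: 0% = growth of cultures given vehicle only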; settings: S. cerevisiae sgs1 mgt1 strain, stronger effect = higher value
In short: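 Compounds are added to genetically altered yeast, and growth is compared with cultures given vehicle alone to give percent inhibition.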

[8] = NCI Yeast Anticancer Drug Screen. Data for the CLN2oe strain (AID 163);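 also: 0% = growth of vehicle-only control cultures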; settings: S. cerevisiae CLN2oe strain, stronger effect = higher value
In short: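 Whole-cell yeast growth assay. A strain engineered for altered cell-cycle control received compound, and inhibition relative to vehicle-treated cultures was recorded.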

[9] = NCI Yeast Anticancer Drug Screen. Data for the cln2 rad14 strain (AID 165);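 also: 0% = growth equal to vehicle treated cultures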; settings: S. cerevisiae cln2 rad14 strain, stronger effect = higher value
In short: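 Yeast strain cln2 rad14, bearing defects in cell cycle control and DNA repair, serves as the test system; values reflect growth inhibition compared with vehicle.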

[10] = NCI Yeast Anticancer Drug Screen. Data for the bub3 strain (AID 167); settings: S. cerevisiae bub3 mutant strain, stronger effect = higher value
In short: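 Part of a panel of yeast mutants defective in DNA damage repair or cell cycle regulation. Each strain is grown with compound, and inhibition is calculated relative to solvent-treated cultures.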

[11] = NCI Yeast Anticancer Drug Screen. Data for the wt2 strain (AID 169);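 also: 0% = growth of vehicle-treated yeast cultures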; settings: S. cerevisiae wt2 strain growth inhibition, stronger effect = higher value
In short: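 Treated yeast vs. vehicle-treated yeast: growth inhibition determined.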

[12] = NCI Yeast Anticancer Drug Screen. Data for the mlh1 strain (AID 171);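 also: 0% = growth of vehicle-treated control cultures of the same strain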; settings: S. cerevisiae mlh1 strain growth inhibition, stronger effect = higher value
In short: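 A yeast strain with a defined genetic lesion serves as the test organism. Cultures receive compound or vehicle, and growth is measured.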

[13] = NCI Yeast Anticancer Drug Screen. Data for the sgs1 strain (AID 173);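 also: 0% = growth of vehicle-only control cultures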; settings: S. cerevisiae sgs1 mutant, stronger effect = higher value
In short: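 A genetically defined yeast mutant is incubated with the test compound, and its growth is compared to that of the same strain given vehicle.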

[14] = NCI Yeast Anticancer Drug Screen. Data for the mlh1 rad18 strain (AID 175); settings: S. cerevisiae mlh1 rad18 strain growth inhibition, stronger effect = higher value
In short: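 Steps: expose repair-defective yeast to compound; measure growth; express inhibition against vehicle-treated controls.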

[15] = NCI Yeast Anticancer Drug Screen. Data for the rad18 strain (AID 177); settings: S. cerevisiae rad18 mutant growth inhibition, stronger effect = higher value
In short: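 Measured value is growth inhibition of a yeast strain bearing a DNA repair alteration, referenced to vehicle-treated cells.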

[16] = at 5.0 µM (retest, dose inferred, filed as 0.5)
[17] = at 50.0 µM (retest, dose inferred, filed as 5.0)

Measured: growth inhibition

N#CSCC1COc2ccccc2O1 (stereo unspecified)
inactive: [1]; at 1.2 µM -49% | [1]; at 3.7 µM -49% | [1]; at 11.0 µM -28% | [1]; at 33.0 µM 54% | [2]; at 1.2 µM -28% | [2]; at 3.7 µM -18% | [2]; at 11.0 µM -5% | [3]; at 1.2 µM -25% | [3]; at 3.7 µM -23% | [3]; at 11.0 µM -9% | [3]; at 33.0 µM 68% | [4]; at 1.2 µM -1% | [4]; at 3.7 µM 1% | [4]; [16] -5% | [4]; at 11.0 µM 8% | [5]; at 1.2 µM -21% | [5]; at 3.7 µM -33% | [5]; [16] -27% | [5]; at 11.0 µM -5% | [6]; at 1.2 µM -20% | [6]; at 3.7 µM -12% | [6]; at 11.0 µM -16% | [6]; at 33.0 µM 20% | [7]; [16] -25% | [7]; [17] 26% | [8]; at 1.2 µM -11% | [8]; at 3.7 µM -14% | [8]; at 11.0 µM -14% | [9]; [16] -6% | [10]; at 1.2 µM -33% | [10]; at 3.7 µM -11% | [10]; [16] 8% | [10]; at 11.0 µM -16% | [11]; at 1.2 µM -50% | [11]; at 3.7 µM -51% | [11]; at 11.0 µM -24% | [11]; at 33.0 µM 58% | [12]; at 1.2 µM -51% | [12]; at 3.7 µM -37% | [12]; at 11.0 µM -27% | [13]; at 1.2 µM -46% | [13]; at 3.7 µM -42% | [13]; at 11.0 µM -8% | [14]; [16] 5% | [15]; at 1.2 µM -21% | [15]; at 3.7 µM -22% | [15]; at 11.0 µM 17%
active: [1]; at 100.0 µM 97% | [2]; at 33.0 µM 83% | [2]; at 100.0 µM 97% | [3]; at 100.0 µM 97% | [4]; at 33.0 µM 86% | [4]; [17] 89% | [4]; at 50.0 µM 88.4% | [4]; at 100.0 µM 98% | [5]; at 33.0 µM 87% | [5]; [17] 91% | [5]; at 50.0 µM 90.8% | [5]; at 100.0 µM 97% | [6]; at 100.0 µM 98% | [7]; at 50.0 µM 90.6% | [8]; at 33.0 µM 70% | [8]; at 100.0 µM 98% | [9]; [17] 85% | [9]; at 50.0 µM 85.3% | [10]; at 33.0 µM 87% | [10]; [17] 94% | [10]; at 50.0 µM 90.9% | [10]; at 100.0 µM 98% | [11]; at 100.0 µM 96% | [12]; at 33.0 µM 77% | [12]; at 100.0 µM 97% | [13]; at 33.0 µM 73% | [13]; at 100.0 µM 97% | [14]; [17] 94% | [14]; at 50.0 µM 88.2% | [15]; at 33.0 µM 91% | [15]; at 100.0 µM 98%

CC1(C2CC2)C(C#N)(C#N)C1(C#N)C#N
inactive: [1]; at 1.2 µM -2% | [1]; at 3.7 µM -2% | [1]; at 11.0 µM 5% | [1]; at 33.0 µM 19% | [1]; at 100.0 µM 48% | [2]; at 1.2 µM -1% | [2]; at 3.7 µM 2% | [2]; at 11.0 µM 1% | [2]; at 33.0 µM 9% | [2]; at 100.0 µM 9% | [3]; at 1.2 µM -1% | [3]; at 3.7 µM -2% | [3]; at 11.0 µM 1% | [3]; at 33.0 µM 16% | [3]; at 100.0 µM 63% | [4]; at 1.2 µM -1% | [4]; at 3.7 µM 3% | [4]; [16] -106% | [4]; at 11.0 µM 25% | [4]; at 33.0 µM 66% | [4]; at 50.0 µM 38.1% | [5]; at 1.2 µM 4% | [5]; at 3.7 µM 2% | [5]; [16] -39% | [5]; at 11.0 µM 33% | [5]; at 33.0 µM 36% | [5]; [17] 57% | [5]; at 50.0 µM 41.9% | [6]; at 1.2 µM 4% | [6]; at 3.7 µM 7% | [6]; at 11.0 µM 16% | [6]; at 33.0 µM 29% | [6]; at 100.0 µM 66% | [7]; [16] -48% | [7]; at 50.0 µM 51% | [8]; at 1.2 µM -2% | [8]; at 3.7 µM 8% | [8]; at 11.0 µM 16% | [8]; at 33.0 µM 21% | [8]; at 100.0 µM 53% | [9]; [16] -50% | [9]; [17] 7% | [9]; at 50.0 µM 16.3% | [10]; at 1.2 µM -7% | [10]; at 3.7 µM -2% | [10]; [16] -57% | [10]; at 11.0 µM 19% | [10]; at 33.0 µM 49% | [10]; at 50.0 µM 39.8% | [11]; at 1.2 µM -1% | [11]; at 3.7 µM -2% | [11]; at 11.0 µM -1% | [11]; at 33.0 µM 15% | [11]; at 100.0 µM 69% | [12]; at 1.2 µM 4% | [12]; at 3.7 µM -9% | [12]; at 11.0 µM 9% | [12]; at 33.0 µM 31% | [13]; at 1.2 µM -1% | [13]; at 3.7 µM 6% | [13]; at 11.0 µM 23% | [13]; at 33.0 µM 60% | [14]; [16] -96% | [15]; at 1.2 µM 4% | [15]; at 3.7 µM 9% | [15]; at 11.0 µM 22% | [15]; at 33.0 µM 53%
active: [4]; [17] 91% | [4]; at 100.0 µM 91% | [5]; at 100.0 µM 84% | [7]; [17] 70% | [10]; [17] 81% | [10]; at 100.0 µM 84% | [12]; at 100.0 µM 84% | [13]; at 100.0 µM 94% | [14]; [17] 89% | [14]; at 50.0 µM 70.9% | [15]; at 100.0 µM 87%
